Reference: PubChem BioAssay (EPA / NIEHS)
Calls of active or inactive are those of the source. Rule for the calls: active = hit-call score of the fitted dose curve at least 0.9, where 1 is the maximum; inactive = score below 0.9.

Experiment: CCTE_Harrill_HTTr_Viability_MCF7: CCTE's 6-hour Cell Viability Assessment for the High-Throughput Transcriptomics (HTTr) Platform, in MCF-7 cells cultured in DMEM + 10% fetal bovine serum, Harrill Lab (AID 2284010)
Excerpt: This is a cell-based assay that evaluates cell viability using high content imaging to evaluate membrane integrity using propidium iodide dye exclusion in a 384 well format.One of seven assay components measured from the CCTE_Harrill_HTTr_Viability assay. This was part of a full screening experiment. This is a cell-based assay that evaluates cell viability in MCF-7 cells cultured in DMEM + 10% fetal bovine serum. High content imaging is used to evaluate membrane integrity using propidium iodide dye exclusion. Measurements are taken at 6 hours after chemical dosing in 384-well format.The assay component endpoint CCTE_Harrill_HTTr_Viability_MCF7 was analyzed with bidirectional fitting relation to DMSO as the negative control and baseline of activity. Using a type of viability reporter, gain-of-signal activity can be used to evaluate membrane integrity using propidium iodide dye exclusion to understand changes in cytotoxicity. To generalize the intended target to other relatable targets, this assay endpoint is annotated to cell cycle, where the subfamily is cytotoxicity.
Chemicals were tested in MCF7 cells in an eight point dilution series with a six hour exposure duration.

Compound	outcome	AC50
CCC(=C(c1ccc(O)cc1)c1ccc(OCCN(C)C)cc1)c1ccccc1	inactive	–
C#C[C@]1(O)CC[C@H]2[C@@H]3CCC4=CC(=O)CC[C@@H]4[C@H]3CC[C@@]21C	inactive	–
Oc1cccc(O)c1	inactive	–
CC(C)(C)c1cccc(C(C)(C)C)c1O	inactive	–
C=C(C)C(=O)OCCC(F)(F)C(F)(F)C(F)(F)C(F)(F)C(F)(F)C(F)(F)F	inactive	–
CC(O)CO (stereo not given)	inactive	–
O=c1c(-c2ccc(O)cc2)coc2cc(O)ccc12	inactive	–
CC(=O)NC1(c2cccc(F)c2)CCN(CC[C@@]2(c3ccc(Cl)c(Cl)c3)CN(c3ccccc3)C(=O)CO2)CC1	inactive	–
Cc1cc(CCN2CCN(c3nsc4ccccc34)CC2)cc2c1NC(=O)CC2(C)C	–	77.3 µM (active)
Oc1cc2ccccc2c2ccccc12	–	9.92 µM (active)
CC[C@H](C)[C@@H](C(=O)O)n1sc2ccccc2c1=O	inactive	–
COc1ccc([N+](=O)[O-])cc1N	inactive	–
CC(C)(C)CC(C)(C)c1ccc(O)c(-n2nc3ccccc3n2)c1	inactive	–
CCCCC[C@H](O)CC(=O)CCc1ccc(O)c(OC)c1	inactive	–
CCCCOCCO	inactive	–
CCOC(=O)CC(O)(CC(=O)OCC)C(=O)OCC	inactive	–
COCC(C)O (stereo not given)	inactive	–
N#C[C@@H]1CC(F)(F)CN1C(=O)CNC1CC2CCC(C1)N2c1ncccn1 (stereo not given in full)	inactive	–
NC(=O)N(O)[C@@H]1C=C[C@H](Oc2cccc(Oc3ccc(F)cc3)c2)C1	inactive	–
CCCOC(=O)c1ccc(O)cc1	inactive	–

Compound	outcome	AC50
O=[N+]([O-])c1ccc(O)cc1	inactive	–
Cc1cc(C)c(O)c(C)c1	inactive	–
c1ccc2c(c1)Cc1ccccc1-2	inactive	–
c1ccc2c(c1)ccc1ccccc12	inactive	–
CC(O)C(=O)O (stereo not given)	inactive	–
OC1CCCCC1	inactive	–
CCc1nn(C2CCCCC2)c2cc(C3(C#N)CCC(C(=O)O)CC3)ccc12 (stereo not given)	inactive	–
OCCC(F)(F)C(F)(F)C(F)(F)C(F)(F)C(F)(F)C(F)(F)F	inactive	–
CCCCCCCCOC(=O)CCCCCCCCC(=O)OCCCCCCCC	inactive	–
CC(C)(C)c1ccc(O)c(C(C)(C)C)c1	inactive	–
Cc1oc(-c2ccccc2)nc1CCOc1ccc(C[C@H](Nc2ccccc2C(=O)c2ccccc2)C(=O)O)cc1	inactive	–
O=C(O)Cc1cc(I)c(Oc2cc(I)c(O)c(I)c2)c(I)c1	inactive	–
ClC1=C(Cl)C(Cl)(Cl)C(Cl)=C1Cl	inactive	–
COC(=O)CCCCC(=O)OC	inactive	–
CC(=O)CC(C)(C)O	inactive	–
O=C1OC2(c3ccccc31)c1cc(Br)c(O)c(Br)c1Oc1c2cc(Br)c(O)c1Br	inactive	–
O=C(OCCOCCOC(=O)c1ccccc1)c1ccccc1	inactive	–
CC(C)CCCCCCOC(=O)CCCCC(=O)OCCCCCCC(C)C	inactive	–
CCCCCCC(=O)O	inactive	–
CCN(CC)CCNc1ccc(CNC=O)c2sc3ccc(OC)cc3c(=O)c12	inactive	–
